35 compounds from PubChem BioAssay (NCI) can be followed below.

About 83,000 compounds went through this panel and 20% of them were active in at least one assay; those are over-represented in the sample as a whole.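 For each line, cells grew in 96-well plates with the test compound present at a single concentration for 48 hours.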 Calls of active or inactive are those of the source. Rule for the calls: active = growth percent below 10; inactive = the rest.

The test system of this test is MDA-MB-231 breast. Nature of the test: NCI-60 one-dose screen, 48 h (100 = growth as untreated, 0 = no growth, -100 = all killed). Particulars: 10 µM unless noted.
Regarding `CCOc1cc2ncc(C#N)c(Nc3ccc(F)c(Cl)c3)c2cc1NC(=O)/C=C/CN(C)C`, the growth is -38.8% (active).

For `CCN(CC)CCNC(=O)c1c(C)[nH]c(/C=C2\C(=O)Nc3ccc(F)cc32)c1C`, the growth was 0.117% (active).

As to `COc1ccc2c(CCC(c3ccccc3)c3ccccc3)c3[n+](cc2c1OC)CCc1cc2c(cc1-3)OCO2`, the growth is -28.7% (active).

With `C[C@@H](Oc1cc(-n2cnc3ccc(CN4CCN(C)CC4)cc32)sc1C(N)=O)c1ccccc1C(F)(F)F`, the growth was 27.2% (inactive).

Turning to `CC(C)=CCc1cc2c(cc1O)C1=C(C(=O)C3=C(NCCS3(=O)=O)C1=O)C(C=C(C)C)O2` (stereo not given), the growth was 12.1% (inactive).

Take `CC(N)C(Cc1ccc(Cl)cc1)c1ccc(Cl)cc1` (stereo not given): the growth is 35.5% (inactive).

For `Clc1nc(Cl)c2ncn(CC#CCn3cnc4c(Cl)nc(Cl)nc43)c2n1`, the growth was -52.6% (active).

On to `O=C(Cc1ccc(-c2ccc(OCCN3CCOCC3)cc2)cn1)NCc1ccccc1`, for which the growth is 26.7% (inactive).

With `Cc1nc(NC(=O)N2CCC[C@H]2C(N)=O)sc1-c1ccnc(C(C)(C)C(F)(F)F)c1`, the growth is 65.3% (inactive).

Regarding `COc1ccc2c(CCCc3ccc(Cl)cc3Cl)c3[n+](cc2c1OC)CCc1cc2c(cc1-3)OCO2`, the growth was -10% (active).

Turning to `Cc1c(Cn2c(C)nc3c(C(=O)O)cc(N4CCOCC4)cc32)cccc1C(F)(F)F`, the growth is 110% (inactive).

With `COc1cc2nccc(Oc3ccc(NC(=O)C4(C(=O)Nc5ccc(F)cc5)CC4)cc3)c2cc1OC`, the growth is 4.99% (active).

Turning to `C=CCCCC(=O)CCC(=O)OCC1O[C@@H](O[C@@H]2C(O)[C@@H](OC(C)=O)C(C)O[C@H]2O[C@H](CC=C)CCCCC)C(O)[C@@H](OC(=O)/C(C)=C/C)[C@@H]1OC(=O)/C=C/c1ccccc1` (stereo not given in full), the growth was 4.48% (active).

Regarding `O=c1[nH]ccc2c(S(=O)(=O)N3CCCNCC3)cccc12`, the growth was 87.3% (inactive).

Regarding `CC1(C=O)NC(=O)NC1=O` (stereo not given), the growth was 103% (inactive).

Consider `Cc1ccc(NC(=O)c2ccc(CN3CC[C@H](N(C)C)C3)c(C(F)(F)F)c2)cc1Nc1nccc(-c2cncnc2)n1`, for which the growth was -34.5% (active).

For `O=C(Nc1cccc(Cl)c1)Nc1ncc(CCNc2ncnc3ccsc23)s1`, the growth is 41.5% (inactive).

Consider `Cn1ccnc1C(=O)/C=C/c1ccc(CC(=O)Nc2ccc(Br)cc2)cc1`, for which the growth was 10.1% (inactive).

Consider `CNC(=O)c1nn(C)c2c1C(C)(C)Cc1cnc(Nc3ccc(N4CCN(C)CC4)cc3)nc1-2`, for which the growth was 14.7% (inactive).

For the compound `COc1cccc2cc(-c3nc(C4CCC(C(=O)O)CC4)n4ncnc(N)c34)[nH]c12` (stereo not given), the growth was 19.2% (inactive).

For the compound `CNc1ncc2cc(-c3cc(NC(=O)NCCC(C)(C)C)c(F)cc3C)c(C)nc2n1`, the growth is 1.7% (active).

`Cc1cc(C(=O)Nc2cc(Oc3ccc4nc(NC(=O)C5CC5)cn4n3)ccc2C)n(C)n1`: the growth is 21.9% (inactive).

Regarding `O=C(Cc1ccc(/C=C/C(=O)c2ncc[nH]2)cc1)Nc1ccc(Br)cc1`, the growth was 10% (inactive).

For the compound `CCc1ccc(C2=C(O)C(=O)C(c3ccc(CC)cc3)=C(O)C2=O)cc1`, the growth is -0.828% (active).

As for `CNC(=O)c1cccc2cc(Oc3ccnc4cc(OCC5(N)CC5)c(OC)cc34)ccc12`, the growth is 60.8% (inactive).

Take `CCCCN1CCCC[C@@H]1C(=O)N[C@H](C(=O)N(C)[C@H](CCc1nc(C(=O)N[C@@H](Cc2ccccc2)C[C@H](C)C(=O)OC)cs1)C(C)C)C(C)C`: the growth was 71.5% (inactive).

With `COc1cnc2c(c1)C(=O)c1c-2n(CCCN2CCC(N)CC2)c(=O)c2cc([N+](=O)[O-])ccc12`, the growth was 57.9% (inactive).

Consider `C=CC(=O)Nc1cc2c(Nc3ccc(F)c(Cl)c3)ncnc2cc1OCCCN1CCOCC1`, for which the growth is 0.732% (active).

In the case of `NC(=O)c1c(OCc2c(F)cc(Br)cc2F)nsc1NC(=O)NCCCCN1CCCC1`, the growth was -38.1% (active).

Take `CCc1nc2ccc(Cc3ccc(C(=O)NO)cc3)cc2c(=O)n1CCc1ccccc1`: the growth is -24% (active).

Turning to `Cc1cc(N(CCNc2ccnc3cc(Cl)ccc23)Cc2ccc3c(c2)OCO3)nc(N2CCN(C)CC2)n1`, the growth was 4.9% (active).

Take `Cc1ccc2oc(=O)cc(-c3cc(-c4cc5ccccc5oc4=O)nc(N)c3C#N)c2c1`: the growth was 55.5% (inactive).

On to `Cc1[nH]c(/C=C2\C(=O)Nc3ccc(F)cc32)c(C)c1C(=O)NC[C@H](O)CN1CCOCC1`, for which the growth was 29.8% (inactive).

Take `O=C(Nc1cn[nH]c1-c1nc2ccc(CN3CCOCC3)cc2[nH]1)NC1CC1`: the growth is 1.37% (active).

With `O=C1CSC(c2c(F)cccc2Cl)N1NC(=O)C(O)(c1ccccc1)c1ccccc1` (stereo not given), the growth was 93% (inactive).
